Test results: PubChem BioAssay (Tox21)
Records with an inconclusive call do not appear. The source made the active and inactive calls. Unless noted, calls come from the whole dose curve; as a rule, active = well fitted curve in the direction sought with a large enough effect in the repeat runs; inconclusive = weak or mixed curves; inactive = no such curve, though single readings can be large; an effect the other way counts as inactive or inconclusive.

Legend:
[1] = qHTS RealTime-Glo MT Cell Viability Assay in HEK293 cells - 0 hour (AID 1224880); note: top concentration of the series differs between compounds; nearly all actives have a fitted effect of over 45% in size
Method in brief: (§1)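 HEK293 + NanoLuc + prosubstrate, 600 cells/well; 5 h, 37 C/5% CO2; compound 23 nL in DMSO by pintool; 37 C; luminescence read at 0, 8, 16, 24, 32 and 40 h time points.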

[2] = A CellTox Green Cytotoxicity Assay to monitor cytotoxicity in HEK293 cells - 32 hour (AID 1224881); note: nearly all actives have a fitted effect of over 40% in size; note: potency is the fitted concentration of half-maximal effect
Method in brief: (§2)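 Tox21 screen in HEK293: membrane-impermeant cyanine dye fluoresces on binding dead-cell DNA; compound pinned 5 h post-seeding, plates held at 37 C, signal read repeatedly through 40 h.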

[3] = A CellTox Green Cytotoxicity Assay to monitor cytotoxicity in HepG2 cells - 32 hour (AID 1224883); note: nearly all actives have a fitted effect of over 50% in size; note: potency is the fitted concentration of half-maximal effect
Method in brief: (§3)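 Measurements at 0, 8, 16, 24, 32 and 40 h of treatment captured CellTox Green fluorescence in HepG2 cells that had been co-plated with reagent and preincubated 5 h at 37 C/5% CO2.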

[4] = A CellTox Green Cytotoxicity Assay to monitor cytotoxicity in HEK293 cells - 8 hour (AID 1224884); note: nearly all actives have a fitted effect of over 35% in size
Method in brief: as §2

[5] = qHTS RealTime-Glo MT Cell Viability Assay in HepG2 cells - 16 hour (AID 1224885); note: nearly all actives have a fitted effect of over 50% in size
Method in brief: (§4)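 Cell number in HepG2 cultures estimated from NanoLuc luminescence generated by metabolic reduction of a prosubstrate by living cells. The homogeneous, nonlytic format allowed repeated reads at 0, 8, 16, 24, 32 and 40 h of compound exposure.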

[6] = qHTS RealTime-Glo MT Cell Viability Assay in HEK293 cells - 24 hour (AID 1224886); note: nearly all actives have a fitted effect of over 50% in size; note: potency is the fitted concentration of half-maximal effect
Method in brief: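 Homogeneous bioluminescent viability format in HEK293 cells (600 cells/well). Following 5 h at 37 C/5% CO2, 23 nL compound was pintooled; the signal was measured repeatedly during 40 h incubation.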

[7] = qHTS RealTime-Glo MT Cell Viability Assay in HEK293 cells - 8 hour (AID 1224887); note: nearly all actives have a fitted effect of over 50% in size; note: potency is the fitted concentration of half-maximal effect
Method in brief: as §1

[8] = A CellTox Green Cytotoxicity Assay to monitor cytotoxicity in HEK293 cells - 16 hour (AID 1224888); note: nearly all actives have a fitted effect of over 35% in size
Method in brief: as §2

[9] = qHTS RealTime-Glo MT Cell Viability Assay in HepG2 cells - 0 hour (AID 1224889); note: nearly all actives have a fitted effect of over 50% in size
Method in brief: as §4

[10] = A CellTox Green Cytotoxicity Assay to monitor cytotoxicity in HepG2 cells - 8 hour (AID 1224890); note: nearly all actives have a fitted effect of over 45% in size
Method in brief: as §3

[11] = qHTS assay to identify small molecule antagonists of the estrogen receptor alpha (ER-alpha) signaling pathway using the BG1 cell line in the presence of 0.1 nM 17-beta-estradiol - cell viability counter screen (AID 1259241); note: nearly all actives have a fitted effect of over 40% in size; note: potency is the fitted concentration of half-maximal effect
Method in brief: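 The cell line endogenously expresses full-length ER-alpha and carries four EREs driving luciferase. Cells are cultured 5 days hormone-free, treated 22 hr with compounds and 0.1 nM estradiol, then viability is read by fluorescence.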

[12] = qHTS assay to identify small molecule antagonists of the androgen receptor (AR) signaling pathway using the MDA cell line in the presence of 0.5 nM R1881 - cell viability counter screen (AID 1259242); note: nearly all actives have a fitted effect of over 45% in size; note: potency is the fitted concentration of half-maximal effect
Method in brief: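 Concentration-response screen of compounds for toxicity in MDA-kb2 reporter cells: 16 hr at 37C with 0.5 nM R1881, endpoint live-cell protease fluorescence measured in the reporter wells.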

[13] = qHTS assay to identify small molecule HDAC inhibitors (AID 1259364); note: potency is the fitted concentration of half-maximal effect;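 note: wild-type HCT-116 cells with endogenous class I/II HDAC activity; nearly all actives have a fitted effect of over 45% in size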
Method in brief: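 Screening used wild-type human colon HCT-116 cells incubated overnight, dosed with compounds for 2 hours, and assayed with a homogeneous luminogenic HDAC I/II reagent for 30 minutes at room temperature.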

[14] = qHTS assay to identify small molecule HDAC inhibitors - cell viability counter screen (AID 1259365)
Method in brief: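 Viability readout: CellTiter-Glo luminescence. Wild-type HCT-116 cells, 2hr compound treatment following overnight attachment at 37 C.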

[15] = qHTS assay to identify small molecule agonists of the sonic hedgehog signaling (Shh) pathway - cell viability counter screen (AID 1259366); note: nearly all actives have a fitted effect of over 50% in size
Method in brief: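 Viability measured fluorometrically (CellTiter-Fluor, 1hr, 37C) in 3T3 Gli1-Luc reporter cells after 23hr compound exposure within a 24hr incubation at 37C/5% CO2.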

[16] = qHTS assay to identify small molecule antagonists of the sonic hedgehog signaling (Shh) pathway - cell viability counter screen (AID 1259367); note: nearly all actives have a fitted effect of over 55% in size; note: potency is the fitted concentration of half-maximal effect
Method in brief: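 Cytotoxicity was assessed in parallel with Shh reporter activity by measuring live-cell protease fluorescence (CellTiter-Fluor) in NIH/3T3 cells stably carrying Gli1-Luc, treated with compound under conditioned medium stimulation for 23 hr plus 1 hr reagent incubation.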

[17] = A CellTox Green Cytotoxicity Assay to monitor cytotoxicity in HepG2 cells - 0 hour (AID 1224882); note: nearly all actives have a fitted effect of over 35% in size
Method in brief: as §3

[18] = target: Estrogen receptor (Homo sapiens) (UniProt P03372); assay: qHTS assay to identify small molecule antagonists of the estrogen receptor alpha (ER-alpha) signaling pathway using the BG1 cell line in the presence of 0.1 nM 17-beta-estradiol (AID 1259244); note: nearly all actives have a fitted effect of over 50% in size; note: potency is the fitted concentration of half-maximal effect
Sequence of Estrogen receptor (Homo sapiens) (P03372 whole entry, looked up): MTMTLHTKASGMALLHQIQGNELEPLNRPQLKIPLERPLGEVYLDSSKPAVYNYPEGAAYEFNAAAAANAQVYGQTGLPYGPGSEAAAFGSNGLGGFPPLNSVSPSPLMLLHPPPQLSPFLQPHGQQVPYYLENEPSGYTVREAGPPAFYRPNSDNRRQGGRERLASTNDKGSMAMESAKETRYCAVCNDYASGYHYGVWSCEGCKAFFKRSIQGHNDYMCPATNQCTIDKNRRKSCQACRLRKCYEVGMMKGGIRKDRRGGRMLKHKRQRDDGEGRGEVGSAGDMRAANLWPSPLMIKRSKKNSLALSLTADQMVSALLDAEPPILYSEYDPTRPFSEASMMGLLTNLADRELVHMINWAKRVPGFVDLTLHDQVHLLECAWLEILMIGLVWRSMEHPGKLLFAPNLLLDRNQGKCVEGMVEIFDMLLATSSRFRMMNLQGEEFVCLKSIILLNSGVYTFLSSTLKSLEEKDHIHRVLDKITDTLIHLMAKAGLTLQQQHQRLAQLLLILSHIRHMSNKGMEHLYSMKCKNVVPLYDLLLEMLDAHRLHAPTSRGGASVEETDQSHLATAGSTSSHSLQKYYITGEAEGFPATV
Method in brief: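 Compounds were tested against 0.1 nM (final) 17beta-estradiol in VM7Luc4E2 cells, which express full-length ER-alpha and an ERE-luciferase reporter; luminescence was recorded following 22 h exposure.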

[19] = target: Androgen receptor (Homo sapiens) (UniProt P10275); assay: qHTS assay to identify small molecule antagonists of the androgen receptor (AR) signaling pathway using the MDA cell line in the presence of 0.5 nM R1881 (AID 1259243); note: nearly all actives have a fitted effect of over 50% in size
Sequence of Androgen receptor (Homo sapiens) (P10275 whole entry, looked up): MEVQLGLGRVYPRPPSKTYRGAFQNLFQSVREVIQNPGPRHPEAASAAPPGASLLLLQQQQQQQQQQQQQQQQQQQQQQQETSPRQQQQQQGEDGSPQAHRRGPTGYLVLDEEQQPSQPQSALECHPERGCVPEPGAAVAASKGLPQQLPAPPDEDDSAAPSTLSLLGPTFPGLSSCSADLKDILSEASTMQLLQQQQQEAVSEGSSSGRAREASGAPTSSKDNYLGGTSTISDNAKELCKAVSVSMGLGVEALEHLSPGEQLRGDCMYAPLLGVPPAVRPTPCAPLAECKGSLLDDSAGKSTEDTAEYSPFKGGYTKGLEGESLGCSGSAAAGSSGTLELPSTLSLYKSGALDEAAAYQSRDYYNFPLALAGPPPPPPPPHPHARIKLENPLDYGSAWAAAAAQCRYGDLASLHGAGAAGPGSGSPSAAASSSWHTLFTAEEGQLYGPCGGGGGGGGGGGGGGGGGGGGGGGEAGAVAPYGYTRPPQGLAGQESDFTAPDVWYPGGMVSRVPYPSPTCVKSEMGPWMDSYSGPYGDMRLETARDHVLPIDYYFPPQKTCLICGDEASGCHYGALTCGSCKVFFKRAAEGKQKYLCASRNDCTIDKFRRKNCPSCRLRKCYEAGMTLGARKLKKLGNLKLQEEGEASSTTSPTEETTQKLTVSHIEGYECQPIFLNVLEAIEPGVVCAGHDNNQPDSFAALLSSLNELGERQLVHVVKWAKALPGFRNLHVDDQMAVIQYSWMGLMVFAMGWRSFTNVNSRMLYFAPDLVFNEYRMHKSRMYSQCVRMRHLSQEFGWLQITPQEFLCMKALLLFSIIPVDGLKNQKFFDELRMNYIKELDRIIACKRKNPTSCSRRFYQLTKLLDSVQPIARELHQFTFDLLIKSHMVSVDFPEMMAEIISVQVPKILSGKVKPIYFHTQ
Method in brief: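 With R1881 held at 0.5 nM (final), compound effects on MMTV-luciferase expression in MDA-kb2 cells were scored by luminescence after a 16 hr, 37C incubation.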

[20] = qHTS assay to identify small molecule phospholipidosis (PLD) inducers (AID 1259344; active = well fitted curve in the direction sought with a large enough effect; an effect the other way counts as inactive or inconclusive)
Method in brief: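 Cells (HepG2, 900 per well) attach for 4 h, receive LipidTOX Red and compound together, incubate 24 h at 37 C, are fixed 30 min with paraformaldehyde/Hoechst, then imaged at one site per well.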

Measured: Potency

CCC(=O)O[C@]1(C(=O)COC)[C@@H](C)C[C@H]2[C@@H]3CCC4=CC(=O)C=C[C@]4(C)C3(F)[C@@H](O)C[C@@]21C (some centres not stated)
not listed: [17] | [18] | [19] | [20]
inactive: all other assays above

C/C(=C\C(C)CC(C)CC(C)C)C1CC(=O)OC1=O (configuration not stated)
not listed: [4] | [6] | [14] | [19] | [20]
inactive: all other assays above

CC(C)(C)c1ccc(CCC=O)cc1
not listed: [3] | [5] | [6] | [9] | [19] | [20]
inactive: all other assays above

CC[C@H](NC(C)C)[C@H](O)c1ccc(O)c2[nH]c(=O)ccc12
not listed: [17]
inactive: all other assays above

C/C(=C(\CCO)SS/C(CCO)=C(\C)N(C=O)Cc1cnc(C)nc1N)N(C=O)Cc1cnc(C)nc1N
not listed: [4] | [6] | [14] | [18] | [19]
inactive: all other assays above

C1=COCCC1
not listed: [4] | [5] | [9] | [19] | [20]
inactive: all other assays above

CCc1c(C)[nH]c2c1C(=O)C(CN1CCOCC1)CC2 (configuration not stated)
not listed: [9] | [14] | [17] | [18] | [19]
inactive: all other assays above

Cc1nc2sccn2c(=O)c1CCN1CCC(=C(c2ccc(F)cc2)c2ccc(F)cc2)CC1
active: [6] 3.38 µM | [7] 3.01 µM
not listed: [1] | [18] | [19] | [20]
inactive: all other assays above

CCCCCCCCCCCC(=O)OCC
not listed: [5] | [17] | [18] | [19] | [20]
inactive: all other assays above

CC(C)=CCC/C(C)=C/C=N/O
not listed: [2] | [4] | [7] | [8] | [14] | [19] | [20]
inactive: all other assays above

O=C(Nc1ccc2c(c1)Cc1ccccc1-2)C(F)(F)F
not listed: [6] | [13] | [17] | [18] | [19] | [20]
inactive: all other assays above

OCCCO
not listed: [7] | [9] | [17] | [20]
inactive: all other assays above

Cc1c(Cl)cccc1Nc1ccccc1C(=O)O
not listed: [6] | [15] | [17] | [19]
inactive: all other assays above

CC(C)(Cc1c[nH]c2ccccc12)NCC(O)COc1ccccc1C#N (configuration not stated)
active: [6] 9.52 µM | [7] 7.56 µM
not listed: [3] | [4] | [15] | [17] | [18] | [19] | [20]
inactive: all other assays above

COc1ccc(C(=O)c2ccc(C)cc2)c(O)c1
not listed: [6] | [7] | [13] | [17] | [19]
inactive: all other assays above

O=c1c2ccccc2oc2ccccc12
active: [13] 17.2 µM
not listed: [2] | [5] | [7] | [18] | [19] | [20]
inactive: all other assays above

CCCN(C1CCN(C(=O)C2CCNCC2)CC1)[C@@H]1CCc2ccc(OC)cc2C1
inactive: [1] | [17] | [5] | [7] | [9] | [10] | [11] | [12] | [19] | [13] | [16]

CO[C@@H]1COCC[C@@H]1N[C@@H]1CC[C@@](C(=O)N2CCc3ncc(C(F)(F)F)cc3C2)(C(C)C)C1
active: [6] 17.3 µM
not listed: [7] | [17] | [18] | [19] | [20]
inactive: all other assays above

CC(=O)c1ccc(Cl)c(Cl)c1Cl
not listed: [2] | [4] | [5] | [18] | [19] | [20]
inactive: all other assays above

O=C1c2ccccc2C(=O)C1c1ccc2ccccc2n1
inactive: [1] | [17] | [3] | [5] | [9] | [10] | [11] | [12] | [15] | [16]
active: [13] 1.91 µM

CC(CC(C#N)(c1ccccc1)C(C)C)N(C)C (configuration not stated)
not listed: [4] | [7] | [14] | [17] | [18] | [20]
inactive: all other assays above

O=C(O)c1c2ccccc2cc2ccccc12
not listed: [2] | [6] | [17] | [19] | [20]
inactive: all other assays above

CCCCCCC/C=C/C=O
not listed: [8] | [17] | [18] | [19] | [20]
inactive: all other assays above

C[C@H](CN1CCCC1)C(=O)c1ccc(C(F)(F)F)cc1
active: [3] 21.3 µM
not listed: [2] | [5] | [6] | [7] | [15] | [18] | [19]
inactive: all other assays above

CC(C)(C)c1cc(C=O)cc(C(C)(C)C)c1O
not listed: [7] | [15] | [17] | [19] | [20]
inactive: all other assays above

Oc1ccc(Oc2ccccc2)cc1
active: [3] 36.9 µM | [6] 16.5 µM
inactive: [1] | [8] | [9] | [11] | [12] | [18] | [13] | [14] | [15] | [16]

CCCCCCCCCCCCN1CCOCC1
not listed: [1] | [4] | [5] | [9] | [19] | [20]
inactive: all other assays above

O=C1c2ccccc2C(=O)C1c1ccc2cc(S(=O)(=O)O)cc(S(=O)(=O)O)c2n1
active: [11] 58.9 µM | [12] 58.9 µM | [13] 0.589 µM | [16] 29.5 µM
inactive: [2] | [17] | [3] | [4] | [6] | [8] | [10] | [18] | [14]

CCOc1ccc2c(c1)C(C)CC(C)(C)N2 (configuration not stated)
active: [3] 43.6 µM
not listed: [2] | [10] | [18] | [20]
inactive: all other assays above

CC(=O)CC/C=C(\C)CC/C=C(\C)CC/C=C(\C)CCC=C(C)C
not listed: [5] | [14] | [15] | [17] | [18] | [19]
inactive: all other assays above

CC(C)CC(C)(C)C
inactive: [3] | [4] | [5] | [10] | [11] | [12] | [13] | [14] | [15] | [16]

COc1ccc(/C=C/S(=O)(=O)NC(=O)c2ccc(C)cc2Cl)cc1
not listed: [6] | [7] | [17] | [18] | [19] | [20]
inactive: all other assays above

CC(C)C[C@H](NC(=O)[C@H](Cc1ccccc1)NC(=O)c1cnccn1)B(O)O
active: [2] 0.19 µM | [3] 0.0239 µM | [6] 0.0756 µM | [11] 0.266 µM | [18] 0.0596 µM | [16] 5.31 µM
not listed: [5] | [12] | [15] | [17] | [19]
inactive: all other assays above

CC1(COc2ccc(CC3SC(=O)NC3=O)cc2)CCCCC1 (configuration not stated)
not listed: [2] | [4] | [15] | [19]
inactive: all other assays above

O=C(c1ccc(Cl)cc1)c1ccc(Cl)cc1
not listed: [3] | [5] | [17] | [20]
inactive: all other assays above

CC(C)(C)NCC(O)COc1ccc(NC(=O)NC2CCCCC2)cc1 (configuration not stated)
not listed: [1] | [5] | [6] | [7] | [8] | [9] | [18] | [19]
inactive: all other assays above

COC(=O)/C=C/C(C)=C\C=C\C(C)=C\C=C\C=C(C)\C=C\C=C(C)\C=C\C(=O)O
active: [13] 24.3 µM
not listed: [4] | [14] | [17] | [20]
inactive: all other assays above
